# CHX counter – Cycloheximide Counterscreen for Small Molecule Inhibitors of Shiga Toxin; cell reporter, cycloheximide protein synthesis inhibition counterscreen; max response, %; 12% of 300,000 active; in the data active means max response mostly above about 13%, no sharp cut-off; inactive means mostly below about 14%; further: read at 38.3 µM for the half of the compounds with a filed dose; 0% is about no effect
# TbPYK inhibitor – qHTS of Trypanosoma Brucei Inhibitors. TbPYK enzyme, Kinase-Glo Plus ATP luminescence, 45 min. Potency, µM (doses to about 76.8 µM), inactives show at the highest dose activity, negative = inhibition, usual class: inhibitors. 0.12% of 410,000 active; further: potency means the concentration at half of the fitted maximal effect; on the % scale 0 is the no-effect control and ±100 the full control effect; nearly all actives have a fitted effect of over 50% in size
#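 ADP (130 uM final) triggers the TbPYK reaction after compound addition; incubation is 45 min at room temperature. Kinase-Glo Plus is then added and luminescence imaged. Normalized data are fitted to concentration-effect curves.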
# Shiga toxin inh – A qHTS for Small Molecule Inhibitors of Shiga Toxin; Vero cells, Shiga toxin protein synthesis inhibition reporter; inhibition, % at 38.7 µM; 9.2% of 290,000 active; in the data active means inhibition mostly above about 28%, no sharp cut-off; inactive means mostly below about 43%; further: 0% is about no effect
# Giardia FBPA inh – qHTS Assay for Inhibitors of Fructose-1,6-bisphosphate Aldolase from Giardia Lamblia | A8B2U2 | purified Giardia FBPA | Potency, µM (titrated, usually from 59.6 µM), for inactives: at the highest dose activity, negative = inhibition, actives largely listed as inhibitors | 0.71% of 290,000 active; further: potency means the concentration at half of the fitted maximal effect; on the % scale 0 is the no-effect control and ±100 the full control effect; nearly all actives have a fitted effect of over 55% in size
#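 40 nM FBPA preincubated 10 min at RT with compound (up to 57.5 uM final), then substrate plus GAPDH/TPI/NAD/arsenate coupling and diaphorase/resazurin added. Fluorescence read after 20 min at RT, 525/598 nm.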
# Sm TGR inh – qHTS Assay for the Inhibitors of Schistosoma Mansoni Peroxiredoxins; 3% of 360,000 active; AID 485364, 2010; Schistosoma mansoni thioredoxin glutathione reductase (TGR), Q962Y6; purified TGR, DTNB reduction, TNB absorbance 405 nm; Potency, µM (top dose mostly 114 µM), for inactives: at the highest dose activity change, negative = inhibition, actives largely listed as inhibitors; further: potency means the concentration at half of the fitted maximal effect; on the % scale 0 is the no-effect control and ±100 the full control effect; nearly all actives have a fitted effect of over 60% in size
#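 First, TGR (20 nM dispensed) and NADPH were mixed with compound. Second, a 15 min room-temperature incubation followed. Third, further NADPH and then DTNB were added to start the reaction. Finally, TNB absorbance was monitored kinetically.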
# LmPK inh – qHTS Assay for Inhibitors of Leishmania Mexicana Pyruvate Kinase (LmPK); Q27686; purified LmPK, Kinase-Glo ATP luminescence, 1 h; Potency, µM (top dose mostly 57.5 µM), for inactives: at the highest dose activity change, negative = inhibition, hits mostly inhibitors; 0.37% of 290,000 active; AID 1721, 2009; further: potency means the concentration at half of the fitted maximal effect; on the % scale 0 is the no-effect control and ±100 the full control effect
# Target sequence (Q27686 whole entry, looked up): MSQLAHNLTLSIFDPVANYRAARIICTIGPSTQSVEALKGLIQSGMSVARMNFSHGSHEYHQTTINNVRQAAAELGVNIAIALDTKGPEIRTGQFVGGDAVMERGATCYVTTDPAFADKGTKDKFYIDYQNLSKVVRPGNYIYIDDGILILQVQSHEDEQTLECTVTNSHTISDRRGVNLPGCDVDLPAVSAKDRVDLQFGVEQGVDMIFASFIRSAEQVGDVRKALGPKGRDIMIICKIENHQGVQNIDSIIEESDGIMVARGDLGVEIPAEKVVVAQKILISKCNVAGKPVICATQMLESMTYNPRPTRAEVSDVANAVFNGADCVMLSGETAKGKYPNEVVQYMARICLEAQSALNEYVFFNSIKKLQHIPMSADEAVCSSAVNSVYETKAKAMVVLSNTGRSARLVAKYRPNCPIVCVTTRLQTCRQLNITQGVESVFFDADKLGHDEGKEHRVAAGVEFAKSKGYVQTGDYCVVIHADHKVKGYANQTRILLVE
#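 Purified LmPK (0.1 nM) converted ADP (0.1 mM) to ATP with PEP (0.5 mM) in imidazole buffer pH 7.2 with KCl and MgCl2, 1 h at room temperature. ATP was read by Kinase-Glo luminescence; data normalized to uninhibited and no-enzyme controls.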
# * marks the source's active call; other numbers are inactive results; ? = inconclusive; nt = no result shown; [ ] = remark or other dose. The sample as a whole holds a higher share of hits than the screen did. Unless noted, the call rests on the fitted dose curve; in most records, active means well fitted curve in the direction sought with a large enough effect; inconclusive means small, poorly fitted or top-dose-only effect, or another doubt; inactive means no such curve, though single readings can be large; an effect the other way counts as inactive or inconclusive.
SMILES,CHX counter,TbPYK inhibitor,Shiga toxin inh,Giardia FBPA inh,Sm TGR inh,LmPK inh
CCCCn1c(N)c(N(CC(C)C)C(=O)CCCn2c(=O)oc3ccccc32)c(=O)[nH]c1=O,nt,0%,nt,nt,-11%,nt
CCOc1ccccc1C(=O)NCc1ccc2c(c1)CCN2C(C)=O,nt,0%,nt,nt,2%,nt
CC(C)(C)Cc1c(-c2cccc(Br)c2)nc2ccc(Cl)cn12,nt,-18%,nt,nt,nt,nt
CN1CCN(c2ncc3nc(-c4cccs4)c(=O)n(CCC#N)c3n2)CC1,nt,nt,nt,1%,nt,nt
Cc1ccc(C(=O)CN2CCN(c3ccccn3)CC2)c(C)c1,7,-3%,-7,-7%,14µM*,0%
c1cc(-c2noc(CCC3CCCC3)n2)ccn1,17*,-8%,15,1%,-7%,2%
CCC(N=c1cc(-c2ccc(OC)cc2)oc2ccc(C)cc12)C(=O)O (stereo not drawn),82*,-4%,77*,-2%,-6%,2%
CCOC(=O)Cc1ccc(NC(=O)N(Cc2ccc(CC)cc2)Cc2cn[nH]c2-c2ccc(OC)cc2)cc1,nt,-5%,nt,nt,2%,nt
C/C(=N\NC(=S)Nc1ccc(F)cc1)c1ccc2c(c1)OCCO2,28*,-8%,66*,21%,1%,3%
C[C@H]1[C@@H]2Cc3ccc(O)cc3[C@]1(C)CCN2C,nt,-10%[386 µM],nt,nt,nt,nt
CCc1ccc(N2CC(C(=O)Nc3nc4ccc(S(C)(=O)=O)cc4s3)CC2=O)cc1 (stereo not drawn),17*,2%,67*,-6%,2%,7%
Cc1ccnc(NC(=O)c2sc3ccccc3c2Cl)c1,42*,-12%,89*,0%,-11%,-15%
O=C(O)c1cc(NC(=O)c2ccc3c(c2)C(=O)N(Cc2cccnc2)C3=O)cc(C(=O)O)c1,1,0%,-11,0%,-1%,-5%
COC(=O)C1=C(O)/C(=C\c2ccc(CNC(=O)C(=O)Nc3ccc(C)c(C)c3)o2)N=C1C,0,-11%,-1,-23%,32µM*,13%
O=C(NCCc1ccc(F)cc1)C(=O)NCC(c1cccs1)S(=O)(=O)c1ccc(F)cc1 (stereo not drawn),nt,-4%,nt,nt,-5%,nt
CC1=CC(C)(C)N(C(=O)CNC2CCCC2)c2cc(C)ccc21,-3,-5%,-3,?,nt,1%
O=[N+]([O-])c1cccc2ccc(/C=C/c3ccc(Cl)cc3)nc12,45*,-9%,137*,-2%,2%,-1%
COc1ccc(NC(=O)CCc2nc(-c3ccc(C)cc3)no2)cc1Cl,18,-2%,55,-1%,4%,2%
Cc1cc(=O)oc2cc(NC(=S)NNC(=O)c3c(Cl)cnn3C)ccc12,23,-9%,48*,nt,-21%,-11%
CN1CCC(=O)N(CCSc2ccccc2)CC1,43*,-3%,49*,-8%,-23%,-7%
CCOc1ccc(-n2c(=O)c3c(C)c(C)sc3n(CC(=O)C(C)(C)C)c2=O)cc1,nt,-1%,nt,nt,-2%,nt
CCN(CC)C(=O)COc1ccc2oc(-c3ccco3)cc(=O)c2c1,19*,-4%,31,0%,-2%,1%
COc1ccc(C2/C=C\CNCC(=O)N2Cc2ccc(F)cc2)cc1 (stereo not drawn),-6,4%,-6,1%,40µM*,0%
O=C(Nc1nccs1)c1cncc(Br)c1,48*,-4%,96*,-4%,-17%,-5%
CC(=O)Nc1ccccc1NC(=O)c1ccc2c(c1)OCO2,nt,4%,nt,nt,nt,nt
SMILES,CHX counter,TbPYK inhibitor,Shiga toxin inh,Giardia FBPA inh,Sm TGR inh,LmPK inh
Cc1ccccc1CN(C)Cc1cc(=O)oc2c(C)c(C)ccc12,23*,3%,49,5%,-9%,-2%
CCc1nnc(NC(=O)Cc2c[nH]c3ccccc23)s1,2,-3%,20,-19%,1%,15%
O=C(O)CSCC(=O)N1CCCN(c2nc3ccc(Cl)cc3s2)CC1,-3,1%,21,1%,1%,-2%
Fc1ccc(-c2csc(N3CCOCC3)n2)cc1,39*,-16%,51*,2%,-1%,-7%
CCn1nc(C(=O)Nc2ccc(C)c(C)c2)c(Cl)c1Cl,14,7%,-2,4%,3%,6%
Cc1c(NC=C(C#N)C#N)c(=O)n(-c2ccccc2)n1C,-4,-1%,-7,-4%,0%,3%
COc1ccc(-c2noc(CCC(=O)Nc3ccc4c(c3)OCCO4)n2)cc1,23*,2%,43*,-2%,4%,2%
COc1ccc(CCNC(=O)c2ccc3c(c2)CCN3S(=O)(=O)c2ccc(Cl)cc2)cc1,nt,-2%,nt,nt,1%,nt
CCOc1ccccc1C1C(C#N)=C(N)Oc2cc(C)n(Cc3ccccn3)c(=O)c21 (stereo not drawn),-1,-20%,-7,?,35µM*,-1%
Cc1[nH]c2ccccc2c1C(=O)CSC(=S)N(C)C1CCCCC1,15,1%,41,-15%,7%,-2%
COc1ccc(/C=N\NC(=O)c2cccc([N+](=O)[O-])c2)cc1Cn1cc([N+](=O)[O-])cn1,9,nt,18,6%,-1%,4%
Cn1nc(C(=O)Nc2ccc3c(c2)OCO3)c2ccccc2c1=O,5,1%,1,1%,3%,3%
COc1ccc(-n2cnc3sc(-c4ccccc4)cc3c2=O)cc1,43*,4%,43,1%,11%,4%
C=CCSc1nnc(-c2ccc(Cl)cc2Cl)o1,43*,1%,92*,5%,-18%,-16%
CC(=O)c1ccc(NC(=O)CCOc2cc(C)ccc2C)cc1,41*,0%,115*,-1%,0%,5%
Cc1cc(OCC(=O)N(C)Cc2ccccc2)ccc1Cl,28*,-6%,24*,-2%,-9%,-15%
Cc1ccc(S(=O)(=O)Nc2ccc(O)c(S(=O)(=O)c3ccc(C)cc3)c2)cc1,-3,-10%,-16,6%,-17%,3%
Cc1c(OCc2ccc(C(=O)O)o2)ccc2c3c(c(=O)oc12)CCC3,21,0%,84*,20%,-36%,11%
CC1=NN(c2ccccc2)C(=O)C1=Cc1ccccc1,nt,-2%,nt,nt,nt,nt
CN1CCN(c2ccc(NC(=O)c3cccs3)cc2)CC1,32*,-7%,41,0%,nt,-9%
O=C(c1cccc(F)c1)N1CCC2(CC1)CN(c1ccccc1)C2,nt,6%,nt,-1%,nt,nt
CCc1ccc(CN(C)C(=O)c2cc(COc3ccc(OC)cc3Cl)on2)nc1,68*,-5%,84*,-1%,-8%,-7%
COc1ccc(C(=O)CC(=O)c2ccccc2O)cc1,39*,1%,nt,-11%,-4%,2%
O=C(Nc1ccc(Cl)cc1)O/N=C(\c1ccccc1)c1ccccn1,21*,-2%,25,-29%,9%,-1%
COc1ccc(-c2noc(CCC(=O)Nc3cccnc3)n2)cc1OC,26,-11%,71,-2%,0%,3%
